# Measured values: PubChem BioAssay (NCI)
# Values joined by “and” are separate entries in the source; they are usually repeats but may differ in a detail not shown here. Equal values may be shown once. The panel holds about 83,000 compounds, 20% with a hit somewhere; the sample as a whole holds those more often.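 48-hour exposure, single concentration, 96-well plates; percent growth endpoint where 0 means no net growth. Active: below 10.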 A number with no mark means an inactive call.
# System: HL-60(TB) leukemia
# Experiment: NCI-60 one-dose screen, 48 h (100 = growth as untreated, 0 = no growth, -100 = all killed)
# Conditions: 10 µM unless noted
row,Compound,growth
1,O=c1[nH]ncc(Br)c1Br,65.5%
2,CC(C)(O)Cn1cc(-c2ccc3nc(OC4CC4)ccc3c2)c2c(N)ncnc21,97.3% and 76.7%
3,CCc1c(C)c2cc3nc(NCc4ccccc4)oc3c(C)c2oc1=O,80.6%
4,O=C(O)CC(Cl)C(Cl)CC(=O)O (centres undefined),99.5%
